Data from PubChem BioAssay (Tox21).
Inconclusive results are not listed. Calls of active or inactive are those of the source. Unless noted, calls follow the shape of the dose curve; as a rule, active = well fitted curve in the direction sought with a large enough effect in the repeat runs; inconclusive = weak or mixed curves; inactive = no such curve, though single readings can be large; an effect the other way counts as inactive or inconclusive. Non-standard residues stand in square brackets, D forms with d. Residues, ends and D or L forms follow the SMILES beside them. *: point of attachment. Sta = CC(C)C[C@H](N)[C@@H](O)CC(=O)O; Isovaleryl = CC(C)CC(=O)*

Tests used:
[1] = target: Aryl hydrocarbon receptor (Homo sapiens) (UniProt P35869); experiment: qHTS assay to identify small molecule that activate the aryl hydrocarbon receptor (AhR) signaling pathway (AID 743085);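 also: HG2L7.5c1 human HepG2 liver cells with stably integrated DRE-driven firefly reporter; series mostly up to about 70 µM; nearly all actives have a fitted effect of over 15% in size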
Chain of Aryl hydrocarbon receptor (Homo sapiens) (P35869 whole entry, looked up): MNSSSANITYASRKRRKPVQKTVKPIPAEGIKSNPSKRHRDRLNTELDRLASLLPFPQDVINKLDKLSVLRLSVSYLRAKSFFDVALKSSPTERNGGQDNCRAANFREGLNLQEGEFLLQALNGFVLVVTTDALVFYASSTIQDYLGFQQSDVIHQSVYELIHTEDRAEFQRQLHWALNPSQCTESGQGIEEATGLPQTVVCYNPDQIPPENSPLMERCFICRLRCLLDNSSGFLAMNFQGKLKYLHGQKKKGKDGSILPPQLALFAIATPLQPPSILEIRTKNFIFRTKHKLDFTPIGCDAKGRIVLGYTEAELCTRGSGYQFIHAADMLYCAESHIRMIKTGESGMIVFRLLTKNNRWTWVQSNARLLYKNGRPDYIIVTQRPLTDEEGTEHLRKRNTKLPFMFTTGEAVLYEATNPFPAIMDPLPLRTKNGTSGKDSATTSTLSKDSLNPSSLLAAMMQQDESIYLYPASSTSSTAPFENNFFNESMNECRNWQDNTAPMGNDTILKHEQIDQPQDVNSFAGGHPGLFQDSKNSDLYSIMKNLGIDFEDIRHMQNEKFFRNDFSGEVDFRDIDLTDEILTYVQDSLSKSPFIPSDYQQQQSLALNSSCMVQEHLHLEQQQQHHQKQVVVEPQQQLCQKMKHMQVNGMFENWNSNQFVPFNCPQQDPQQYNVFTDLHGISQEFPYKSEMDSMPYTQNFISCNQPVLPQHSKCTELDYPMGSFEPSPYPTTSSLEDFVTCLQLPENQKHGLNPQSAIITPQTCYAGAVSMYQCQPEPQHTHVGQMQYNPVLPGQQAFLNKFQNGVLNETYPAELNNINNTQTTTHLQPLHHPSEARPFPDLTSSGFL
Method in brief: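 AhR agonist activity is inferred from enhanced light output of a DRE-controlled firefly luciferase reporter in HepG2 cells, measured with ONE-Glo following 24 h treatment at 37C.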

[2] = qHTS assay to identify small molecule that activate the aryl hydrocarbon receptor (AhR) signaling pathway - cell viability counter screen (AID 743086);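 also: HepG2 liver cells carrying the AhR DRE luciferase reporter; series mostly up to about 70 µM; nearly all actives have a fitted effect of over 45% in size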
Method in brief: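 Cytotoxicity counter screen: CellTiter-Fluor signal (30 min, 37 C) in 4000 HepG2 cells/well carrying the DRE-luciferase reporter, following 24 h compound exposure at 37 C.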

[3] = target: Peroxisome proliferator-activated receptor gamma (Homo sapiens) (UniProt P37231); experiment: qHTS assay to identify small molecule agonists of the peroxisome proliferator-activated receptor gamma (PPARg) signaling pathway (AID 743094; active = well fitted activation curve with a large enough effect in the signal ratio in the repeat runs, not every such curve was filed as active; the % refers to the signal ratio)
Chain of Peroxisome proliferator-activated receptor gamma (Homo sapiens) (P37231 whole entry, looked up): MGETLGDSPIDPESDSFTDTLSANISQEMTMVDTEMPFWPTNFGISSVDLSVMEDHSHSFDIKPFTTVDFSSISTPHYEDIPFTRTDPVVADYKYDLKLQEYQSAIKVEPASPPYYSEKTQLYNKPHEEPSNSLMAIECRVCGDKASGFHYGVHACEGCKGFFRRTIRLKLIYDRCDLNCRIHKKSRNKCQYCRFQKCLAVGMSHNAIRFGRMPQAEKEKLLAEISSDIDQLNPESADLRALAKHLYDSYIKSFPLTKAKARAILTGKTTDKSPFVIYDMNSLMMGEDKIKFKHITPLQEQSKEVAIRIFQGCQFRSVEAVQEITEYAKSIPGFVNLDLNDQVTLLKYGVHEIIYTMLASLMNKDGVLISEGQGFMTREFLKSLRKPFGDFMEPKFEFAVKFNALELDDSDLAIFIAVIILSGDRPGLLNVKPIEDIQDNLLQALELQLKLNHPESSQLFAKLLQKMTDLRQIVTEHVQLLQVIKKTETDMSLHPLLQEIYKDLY
Method in brief: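 Fluorescence-based beta-lactamase readout in HEK293H PPARg UAS-bla cells after 17 h compound exposure (37C) and 1 h B/G FRET substrate incubation at room temperature.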

[4] = qHTS assay to identify small molecule antagonists of the peroxisome proliferator-activated receptor gamma (PPARg) signaling pathway - cell viability counter screen (AID 743194); also: nearly all actives have a fitted effect of over 55% in size
Method in brief: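 Viability was measured as CellTiter-Glo luminescence in GeneBLAzer PPARg UAS-bla HEK293H cells. These cells had been exposed 17 h at 37 C to compounds together with rosiglitazone at 50 nM final, with the beta-lactamase readout taken in the same wells.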

[5] = qHTS assay for small molecule agonists of the antioxidant response element (ARE) signaling pathway (AID 743202; active = well fitted activation curve with a large enough effect in the signal ratio in the repeat runs, not every such curve was filed as active; the % refers to the signal ratio)
Method in brief: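 Beta-lactamase reporter activity, read as fluorescence intensity, reflects ARE/Nrf2 pathway induction in HepG2 cells after 16 h compound exposure at 37 C; substrate loading was 2 h at room temperature.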

[6] = qHTS assay for small molecule agonists of the antioxidant response element (ARE) signaling pathway - cell viability counter screen (AID 743203; calls by dose curve; also: nearly all actives have a fitted effect of over 55% in size)
Method in brief: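 Parallel cytotoxicity read-out for the ARE-bla screen: HepG2 reporter cells, 16 hrs with compounds, then CellTiter-Glo luminescence.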

[7] = qHTS assay for small molecule activators of the heat shock response signaling pathway - cell viability counter screen (AID 743209); also: nearly all actives have a fitted effect of over 50% in size
Method in brief: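 To flag cytotoxic compounds, HSE-bla HeLa cells plated at 1500 cells/well were dosed for 5 h at 37 C, followed by the reporter FRET read and then CellTiter-Glo, with luminescence recorded 30 min after reagent addition.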

[8] = qHTS assay for small molecule activators of the heat shock response signaling pathway (AID 743210; active = well fitted activation curve with a large enough effect in the signal ratio in the repeat runs, with a control signal flat, not every such curve was filed as active; the % refers to the signal ratio;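 also: HeLa cells with beta-lactamase reporter driven by heat shock elements; series mostly up to about 63 µM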)
Method in brief: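 Fluorescence from a cleaved B/G FRET substrate (2.5 h, room temp) reports HSE-driven beta-lactamase in HeLa cells treated 5 h at 37 C with DMSO-dissolved compounds.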

[9] = qHTS assay to identify small molecule agonists of the peroxisome proliferator-activated receptor delta (PPARd) signaling pathway - cell viability counter screen (AID 743211); also: nearly all actives have a fitted effect of over 55% in size
Method in brief: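 qHTS cell viability: PPARd-bla HEK293H; 17 h cpd, 37C; CellTiter-Glo, luminescence at 30 min RT.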

[10] = target: Peroxisome proliferator-activated receptor gamma (Homo sapiens) (UniProt P37231); experiment: qHTS assay to identify small molecule antagonists of the peroxisome proliferator-activated receptor gamma (PPARg) signaling pathway (AID 743191; calls by dose curve; also: series mostly up to about 63 µM; nearly all actives have a fitted effect of over 30% in size)
Method in brief: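 Beta-lactamase reporter under UAS control in HEK293H PPARg-bla cells; compound treatment 17 h at 37C. Read-out: fluorescence intensity after 1 h room-temperature incubation with LiveBLAzer B/G FRET substrate.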

Measured: Potency

Cc1ccc(O)c(C(=O)c2ccccc2)c1
inactive: [1] | [2] | [3] | [4] | [5] | [6] | [7] | [8] | [9]

CC(C)CC(=O)N[C@H](C(=O)N[C@H](C(=O)N[C@@H](CC(C)C)[C@@H](O)CC(=O)N[C@@H](C)C(=O)N[C@@H](CC(C)C)[C@@H](O)CC(=O)O)C(C)C)C(C)C (Isovaleryl-VV[Sta]A[Sta]-OH)
inactive: [1] | [2] | [3] | [10] | [5] | [6] | [7] | [9]

CCOCCOCCOC(C)=O
inactive: [1] | [2] | [3] | [4] | [5] | [6] | [7] | [8] | [9]

C=CC(=O)OCCOCCOCC
inactive: [1] | [2] | [3] | [10] | [4] | [6] | [9]

CC1(C)CC(N)CC(C)(C)N1
inactive: [1] | [2] | [3] | [4] | [5] | [6] | [7] | [8] | [9]

CC(=O)c1c(C)cc(C(C)(C)C)cc1C
inactive: [1] | [2] | [3] | [10] | [6] | [7] | [8] | [9]

CCCCN=C(N)N=C(N)N
inactive: [1] | [2] | [3] | [10] | [4] | [6] | [7] | [8] | [9]

CCCCC(CC)CCC(CC(C)C)OS(=O)(=O)O (configuration not stated)
inactive: [1] | [2] | [3] | [10] | [4] | [6] | [7] | [8] | [9]

CCCc1ccc(O)c(OC)c1
inactive: [1] | [2] | [3] | [10] | [4] | [5] | [7] | [8] | [9]

C=CCON/C(CCC)=C1\C(=O)CC(C)(C)C(C(=O)OC)=C1O
inactive: [1] | [2] | [3] | [10] | [4] | [5] | [7] | [8] | [9]

CC(=O)SCC(CC(=O)c1ccc(C)cc1)C(=O)O (configuration not stated)
inactive: [1] | [2] | [3] | [10] | [5] | [6] | [7] | [8] | [9]

COc1ccc(Cl)cc1C
inactive: [1] | [2] | [3] | [5] | [6] | [7] | [8] | [9]

CC(C)OCCO
inactive: [1] | [2] | [10] | [4] | [5] | [7] | [8] | [9]

C=CCN(CC=C)CC=C
inactive: [1] | [2] | [3] | [4] | [6] | [7] | [8] | [9]

O=C(c1ccccc1)c1cccc(O)c1
inactive: [1] | [2] | [3] | [6] | [7] | [8] | [9]

CC/C=C/CCCCCCCCCCOC(C)=O
inactive: [1] | [2] | [3] | [5] | [6] | [7] | [8] | [9]

Cc1ccc(OC(=O)CC(C)C)cc1
inactive: [1] | [2] | [3] | [4] | [5] | [6] | [7] | [8] | [9]

O=P(O)(O)C(O)(Cc1cccnc1)P(=O)(O)O
inactive: [1] | [2] | [3] | [4] | [5] | [6] | [7] | [8] | [9]
